Structures are written as SMILES. About 2,100 (0.62%) of roughly 340,000 compounds were called active. Not all results are given here. Potency and affinity values are given separately. A number with no mark means an inactive call.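 The calls were made as follows: active = first-screen hits whose inhibition reached a set limit at any dose in the follow-up dose series; inconclusive = inhibition above the set first-screen limit but never retested; inactive = the rest.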

The inhibition is the change of the read-out against control, counted positive when it falls.

The target of the assay is Rac GTPase-activating protein 1 (Homo sapiens) (UniProt Q9H0H5). Description: blockers of MgcRacGAP-driven Rac1 GTP hydrolysis – biochemical, ADP Hunter fluorescence, primary and confirmatory, confirmation (AID 624330).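 Also: fluorescence reports GDP produced by GAP-driven GTP hydrolysis.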 Conditions: MgcRacGAP-stimulated Rac1 GTP hydrolysis, at 30 µM, stronger effect = higher value, GST-tagged Rac1 F28L mutant substrate.
Sequence of Rac GTPase-activating protein 1 (Homo sapiens) (Q9H0H5 whole entry, looked up): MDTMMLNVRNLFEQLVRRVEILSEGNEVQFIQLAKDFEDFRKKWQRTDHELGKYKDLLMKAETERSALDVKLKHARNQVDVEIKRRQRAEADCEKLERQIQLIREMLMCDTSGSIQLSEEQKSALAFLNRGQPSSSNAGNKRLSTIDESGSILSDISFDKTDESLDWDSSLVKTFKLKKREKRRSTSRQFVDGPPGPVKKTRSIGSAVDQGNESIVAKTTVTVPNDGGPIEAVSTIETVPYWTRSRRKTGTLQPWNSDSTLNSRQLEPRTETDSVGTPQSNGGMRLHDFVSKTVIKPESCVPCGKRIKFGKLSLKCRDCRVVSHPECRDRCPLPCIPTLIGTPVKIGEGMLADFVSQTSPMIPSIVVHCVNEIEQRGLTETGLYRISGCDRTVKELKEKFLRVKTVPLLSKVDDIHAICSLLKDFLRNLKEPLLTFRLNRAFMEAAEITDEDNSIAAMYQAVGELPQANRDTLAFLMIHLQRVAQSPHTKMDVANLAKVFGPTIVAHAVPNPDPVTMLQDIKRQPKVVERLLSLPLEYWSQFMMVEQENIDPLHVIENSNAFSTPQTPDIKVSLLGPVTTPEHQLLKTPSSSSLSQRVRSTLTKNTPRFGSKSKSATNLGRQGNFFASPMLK
`CCC(C)(c1ccc(C=O)s1)c1ccc(C=O)s1`: the inhibition was 6.23%.
Take `Cc1ccc2c(CC(=O)NCc3cccs3)coc2c1`: the inhibition is 3.76%.
For the compound `COc1ccc2c(CC(=O)NNC(=O)c3cccs3)coc2c1`, the inhibition was 5.91%.
Consider `Cc1ccc2c(CC(=O)NNC(=O)c3ccccc3)coc2c1`, for which the inhibition is 6.09%.
As for `Cc1ccc2c(CC(=O)NNC(=O)c3ccccc3O)coc2c1`, the figure is -8.73%; as for `CN(C)CC1(c2ccccc2)CCCC1`, -6.5%.
As for `CC1CCCCN1C(=S)Nc1ccc(OC(F)F)cc1` (stereo not drawn), the inhibition is 2.05%.
With `O=c1[nH]c2ccccc2cc1CN(Cc1ccco1)S(=O)(=O)c1ccccc1`, the inhibition was 5.99%.
For the compound `CC(C)(C)NC(=O)C(c1ccc(-c2ccccc2)cc1)N(C[C@H]1CC[C@@H]([C@@H]2CC[C@H](CO)O2)O1)C(=O)c1ccccc1F` (stereo partly drawn), the inhibition was 3.69%.
As for `O=C(O)Cn1nc(-c2ccccc2)ccc1=O`, the inhibition is -3.67%.
For the compound `CCN(CC)CCOC(=O)c1ccc(N/C=C(/C#N)c2nc(-c3ccc(OC)cc3)cs2)cc1`, the inhibition is 10.3%.
Consider `CCN(CC)CCOC(=O)c1ccc(N/C=C(/C#N)c2nc(-c3cc4ccccc4oc3=O)cs2)cc1`, for which the inhibition is 26.6%.
Regarding `COc1ccc(-c2csc(/C(C#N)=C/Nc3ccc4c(c3)OCCO4)n2)cc1`, the inhibition is 2.83%.
As for `Cc1ccc(-c2csc(/C(C#N)=C/Nc3ccc4c(c3)OCCO4)n2)cc1`, the figure is 16.1%; as for `c1ccc(-c2ncc(CSc3nncn3-c3ccccc3)s2)cc1`, 1.96%; as for `Cn1cc(SCC(=O)Nc2ccc3c(c2)OCO3)c2ccccc21`, 5.29%.
As for `O=C(NCc1ccccc1Cl)c1ccccc1CCc1ccccc1`, the figure is 6.88%; as for `Cc1ccc(NC(=O)C2=CC=CN3CCS(=O)(=O)N=C23)cc1`, 2.18%.
Consider `CCc1ccc(NC(=O)C2=CC=CN3CCS(=O)(=O)N=C23)cc1`, for which the inhibition was 7.78%.
As for `CN(C)C(=O)CCc1nc2sc3c(c2c(=O)[nH]1)CCCC3`, the figure is 18%; as for `NC(=O)Cn1cc(/C=N\NS(=O)(=O)c2ccc(Cl)cc2)c2ccccc21`, 20%.
Consider `COC(=O)c1ccc(NC(=S)N2CCN(Cc3ccc(Cl)cc3)CC2)cc1`, for which the inhibition is -0.55%.
Regarding `CSC1=NSC2=NC(=O)/C(=C/c3coc4ccc(O)cc4c3=O)C(=N)N12`, the inhibition was 14.1%.
On to `CN1C(=O)/C(=C/c2coc3ccc(O)cc3c2=O)SC1=S`, for which the inhibition was 11.2%.
With `O=C1NC(=S)S/C1=C\c1coc2ccc(O)cc2c1=O`, the inhibition was 7.3%.
As for `O=C1NN(c2ccccc2)C(=O)/C1=C\c1coc2ccc(O)cc2c1=O`, the figure is 23.8%; as for `COc1ccc(CCNC(=O)c2cccc(S(=O)(=O)N3CCCCC3)c2)cc1`, 8.12%.
With `C[C@H]1CN([C@@H](C)CO)C(=O)c2cccc(NC(=O)Nc3ccc(F)cc3)c2O[C@@H]1CN(C)Cc1ccc(C(=O)O)cc1`, the inhibition was 2.98%.
As for `O=C(NCc1ccccn1)C1Nc2ccc(C(F)(F)F)cc2C2C=CCC12` (stereo not drawn), the inhibition is 24.7%.
On to `O=c1cc(CNc2cc(Cl)ccc2Cl)nc2sccn12`, for which the inhibition is 2.5%.
On to `CCN(CC)C(=O)C(Sc1nnnn1-c1ccc(O)cc1)c1ccccc1` (stereo not drawn), for which the inhibition is 3.92%.
With `Cc1c(Br)cnn1C(C)C(=O)N1CCN(c2ccc(F)cc2)CC1` (stereo not drawn), the inhibition is 3.49%.
Take `O=C(/C=C/c1cccc(Cl)c1)OCc1cn2cc(Cl)ccc2n1`: the inhibition was 11.7%.
On to `COc1cccc(/C=C/C(=O)NCc2cn3cc(Cl)ccc3n2)c1`, for which the inhibition is 2.4%.
As for `COc1cc(/C=C/C(=O)OCC(=O)Nc2ccc(Cl)cn2)ccc1O`, the figure is 21.2%; as for `COc1cc(/C=C/C(=O)OCC(=O)Nc2ccccc2Sc2ccc(Cl)cc2)ccc1O`, 16.7%.
Take `COc1cc(NC(=O)COC(=O)/C=C/c2ccc(OC)c(OC)c2)cc(OC)c1`: the inhibition was -0.81%.
As for `COc1cc(/C=C/C(=O)OCC(=O)Nc2cc(C)c(C)cc2[N+](=O)[O-])ccc1O`, the figure is 9.32%; as for `O=C(COC(=O)/C=C/c1cccc(F)c1)Nc1ccccc1`, -19.5%; as for `COc1cc(/C=C/C(=O)OCC(=O)Nc2ccc([N+](=O)[O-])cc2)ccc1O`, 4.8%.
Regarding `CCOc1cc(CNCC2CCCO2)cc(Br)c1OCC(N)=O` (stereo not drawn), the inhibition is 3.03%.
As for `CCn1ncc(CN2CCN(C(=O)Nc3ccccc3C(=O)OC)CC2)c1C`, the figure is 6.62%.
Turning to `O=C(Cn1ncn2c(cc3ccccc32)c1=O)NCCCc1ccccc1`, the inhibition was 1.38%.
`CC(C)(C)NC(=O)CN1C(=O)/C(=C/c2ccccc2)SC1=S`: the inhibition is 9.16%.
Take `CCC(Cc1ccccc1)NC(=O)CCc1ccccc1` (stereo not drawn): the inhibition is 7.57%.
On to `O=C(OCN1C(=O)C(=O)c2ccccc21)c1ccc(Cl)cc1`, for which the inhibition is 7.35%.
For the compound `CCCCn1c(N)c(N(Cc2ccccc2OC)C(=O)COc2ccc(F)cc2Cl)c(=O)[nH]c1=O`, the inhibition is 4.08%.
Turning to `CCOC(=O)C1=C(COC(=O)/C=C/c2ccc(OC)c(OC)c2)NC(=O)NC1C` (stereo not drawn), the inhibition is -0.71%.
Take `CCOC(=O)C1=C(COC(=O)/C=C/c2ccc(OCC)c(OC)c2)NC(=O)NC1C` (stereo not drawn): the inhibition is 9.47%.
As for `COc1ccc(-c2cc(C3CCN(Cc4cccc(C(F)(F)F)c4)CC3)[nH]n2)cc1`, the figure is 9.81%; as for `CC(C)c1ccc2nc(NC(=O)C3CC3)sc2c1`, 9.94%; as for `COc1ccccc1NC(=O)c1ccccc1S(=O)(=O)c1ccc([N+](=O)[O-])cc1`, 11.4%.
Take `c1ccc(Nc2ccccn2)cc1`: the inhibition was 1.32%.
As for `c1ccc(Nc2cccc(Nc3ccccc3)n2)cc1`, the figure is 16.6%.
As for `Cc1ccc(NC(=O)CSc2ccc3c(c2)OCCO3)c(O)c1`, the figure is 8.94%.
With `CC(=O)c1ccc(N2CCN(C(=O)COc3ccc4c(c3)CCC4)CC2)cc1`, the inhibition is 5.57%.
As for `O=C(O)c1ccc2c(c1)S(=O)(=O)c1cc(N3CCN(c4cnccn4)CC3)ccc1C2=O`, the figure is 13.8%.
As for `O=C(Cn1[nH]c(=O)c2ccccc2c1=O)NC1CCN(Cc2ccccc2)CC1`, the figure is 5.55%; as for `COc1cc(C)c(-c2cc(C(=O)O)c(C)o2)cc1C(C)C`, 8.02%; as for `COc1cc(C)c(S(=O)(=O)N2CCCC2)cc1C(C)C`, 3.94%.
With `Nc1ccc2c(=O)[nH][nH]c(=O)c2c1`, the inhibition was 3.77%.
Consider `Nc1ccc2c(c1)[nH]c(=O)c1ccccc12`, for which the inhibition was 21.4%.
Consider `C[C@H](CO)N1C[C@H](C)[C@@H](CN(C)S(=O)(=O)c2cccs2)Oc2ccc(NC(=O)NC3CCCCC3)cc2C1=O`, for which the inhibition is 3.35%.
As for `Cn1ccnc1Sc1nc2c(c(=O)n(C)c(=O)n2C)n1C`, the figure is 1.94%; as for `COc1cc(C(=O)Nc2cccc(S(=O)(=O)N3CCCC3)c2)c([N+](=O)[O-])cc1OC`, 4.7%; as for `S=c1[nH]nc2nnc3ccccc3n12`, 17.6%.
As for `Cn1c(=S)[nH]c2ccccc21`, the figure is 11.4%.
As for `COc1cc(NC(=O)c2cccc(F)c2)cc(OC)c1OC`, the figure is 8.45%; as for `C=CCn1c2ccccc2c2n[nH]c(=S)nc21`, 3.05%; as for `COCCNC(=O)c1c[nH]c2ccc(S(=O)(=O)N3CCC4(CC3)OCCO4)cc2c1=O`, 10.7%.
In the case of `Cc1ccc(N=C2CCCCCN2C)c(C#N)c1`, the inhibition is 3.58%.
As to `N#Cc1ccccc1N=C1CCCN1Cc1ccccc1`, the inhibition is 16.7%.
On to `CCc1ccc(OCC(O)Cn2c(N3CCCCC3)nc3c2c(=O)[nH]c(=O)n3C)cc1` (stereo not drawn), for which the inhibition was -4.27%.
With `O=C(Nc1ccccc1Cl)OCC#CCOC(=O)Nc1ccccc1Cl`, the inhibition was 11%.
For `O=C(Nc1ccccc1Cl)Oc1ccc(Cl)cc1Cl`, the inhibition was 9.61%.
For the compound `C[C@@H]1CN([C@@H](C)CO)C(=O)CCCn2nncc2CO[C@H]1CN(C)C(=O)Nc1ccc(N2CCCCC2)cc1`, the inhibition was 11.5%.
As for `O=C(CCN1C(=O)/C(=C/c2ccccc2Cl)SC1=S)NN1CCOCC1`, the figure is 4.7%; as for `Cn1nccc1NC(=O)Nc1cccc(Cl)c1Cl`, 2.52%; as for `CC(C)(C)c1nnc(N/N=C/c2ccccc2)n(N)c1=O`, 8.65%.
As for `CC(C)(C)c1nnc(N/N=C/c2ccc(Br)cc2)n(N)c1=O`, the figure is 9.58%; as for `CCOc1ccc(NC(=O)CN(C)C(=O)c2cn(-c3ccc(F)cc3)nc2-c2cccc(OC)c2)cc1OCC`, 0.09%.
For `CC(OC(=O)/C=C/c1ccccc1)C(=O)Nc1ccc2c(c1)OCCO2` (stereo not drawn), the inhibition was 9.16%.
Take `O=C(NCCc1nc2ccccc2[nH]1)Nc1ccccc1`: the inhibition was 8.22%.
On to `COc1ccc(NC(=O)c2cc(OC)c(OC)c(OC)c2)cn1`, for which the inhibition is 7.64%.
As for `COc1ccc(NC(=O)c2cccc(Oc3ccccc3)c2)cn1`, the figure is 4.7%.
On to `NS(=O)(=O)c1cccc(NC(=O)c2cccc(-c3ccc(O)cc3)c2)c1`, for which the inhibition was 12.5%.
Take `COc1cccc(C(=O)Nc2cccc(NC(C)=O)c2)c1`: the inhibition was 10.6%.
As for `CCOc1ccc(N(C(C)C(=O)Nc2ccc(OC)cc2)S(C)(=O)=O)cc1` (stereo not drawn), the figure is 9.57%.
For `Cc1ccc(NC(=O)COC(=O)c2cc(Cl)ccc2[N+](=O)[O-])cc1`, the inhibition is 9%.
For `O=C1c2c(O)cc(O)cc2O[C@H](c2ccc(O)c(O)c2)[C@H]1O`, the inhibition was 13.3%.
On to `O=C(c1c(O)cc(O)cc1O)C1c2c(cc(O)c3c2O[C@H](c2ccc(O)cc2)[C@@H](O)C3)OC1c1ccc(O)cc1` (stereo partly drawn), for which the inhibition is 12.8%.
With `COc1cc2c3c([nH]c2cc1F)C(=O)NCC3`, the inhibition was 9.04%.
`O=[N+]([O-])c1cccc(CSc2nc3ccccc3[nH]2)c1`: the inhibition was 3.52%.

The record behind these values is PubChem BioAssay AID624330 (Southern Research Specialized Biocontainment Screening …, 2012).
